Compounds without any hit were thinned out: in the full panel of roughly 83,000, 20% have a hit.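 Values shown are percent growth following 48 h exposure of cells in 96-well plates to a single concentration of compound; below 10 was considered active.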 The source made the active and inactive calls.

The experiment relates to MDA-MB-468 breast. The experiment is described as follows: NCI-60 one-dose screen, 48 h (100 = growth as untreated, 0 = no growth, -100 = all killed). Particulars: 10 µM unless noted.
As for `O=C(Nc1cccc(Cl)c1)c1ccc(Cl)cc1Cl`, the growth is 96.9% (inactive).
Turning to `O=C(CN1CCN(c2cc(=O)[nH]c3ccc(F)cc23)CC1)Nc1ccc(Cl)cc1`, the growth is 58.2% (inactive).
As for `O=C(CCCCCn1c2ccccc2c2c3c(c4c5ccccc5[nH]c4c21)C(=O)N(O)C3=O)N1CCOCC1`, the growth is 3.68% (active).
Regarding `CN1CCN(C(=O)c2c3c(n4ccccc24)C(=O)c2ncccc2C3=O)CC1`, the growth was 88.4% (inactive).
As to `O=C(CSc1ccc(Cl)cc1)Nc1ccc(-c2nc3ccccc3s2)c(Cl)c1`, the growth was 52.1% (inactive).
As for `CC(=O)/C(C)=N\OC(=O)Nc1ccccc1`, the growth was 114% (inactive).
Turning to `CC1(C)/C(=C\CO)C2CCC1C2` (stereo not given), the growth is 101% (inactive).
For `CN(C)c1cccc2c(S(=O)(=O)Nc3cccc(-c4csc(NC(=O)CCCCCN5CCN(CCO)CC5)n4)c3)cccc12`, the growth is 79.3% (inactive).
The value for `CCCCCCCCCCCCCCCCCCOc1ccccc1CC(=O)NCC[N+]1(C)CCCC1` was 3.53% (active).
As to `COc1cc(C2CC(c3ccc(Cl)cc3)=NN2C(C)=O)ccc1Oc1ccnc2cc(Cl)ccc12` (stereo not given), the growth is 67.4% (inactive).
The value for `CCCCOc1ccc(C(C)(C)c2ccc(OCCCC)cc2)cc1` was 132% (inactive); that for `COc1cc(NC(=O)COc2ccccc2)c(C(N)=O)cc1OC` was 17.7% (inactive).
The value for `CN(C)c1cc(NN=C(c2ccc(O)cc2)c2ccc(O)cc2)c([N+](=O)[O-])cc1[N+](=O)[O-]` was 102% (inactive).
For the molecule `Cc1c(C(N)=O)sc2c1c(=O)n(Cc1ccccc1)c1nnc(-c3ccc(Br)cc3)n21`, the growth was 29.8% (inactive).
For the molecule `O=c1oc2c(cnc3ccccc32)cc1-c1cccs1`, the growth is 107% (inactive).
As for `C=C(C)[C@@H]1CC[C@]2(C(=O)N[C@H](CO)Cc3ccccc3)CC[C@]3(C)[C@H](CC[C@@H]4[C@@]5(C)CCCNC(C)(C)[C@@H]5CC[C@]43C)[C@@H]12`, the growth is -90.5% (active).
`CNC(=O)CCN1CCN(CC/C=C2\c3ccccc3Sc3ccc(Cl)cc32)CC1`: the growth was 72.5% (inactive).
As for `O=c1c2cc(-c3ccc(F)cc3F)ccc2n(O)c(=O)n1-c1cccc(C(F)(F)F)c1`, the growth is -0.858% (active).
For the molecule `Cc1cnc([C@]23CC[C@@H](C)[C@H](C)[C@H]2C2=CC[C@@H]4[C@@]5(C)Cc6c([nH]c7ccccc67)C(C)(C)[C@@H]5CC[C@@]4(C)[C@]2(C)CC3)o1`, the growth was 90.6% [100 µM] (inactive).
As to `C=C(C)[C@@H]1CC[C@]2(C)[C@H](CC[C@@H]3[C@@H]([C@@](C)(O)CCC=C(C)C)CC[C@]32C)[C@@]1(C)CCC(=O)O`, the growth was 8.85% [100 µM] (active).
For `Cc1cccc2c1NC(=O)C2(c1ccc(O)cc1)c1ccc(O)cc1`, the growth was -11% (active).
For `O=C1/C(=C/c2ccc([N+](=O)[O-])s2)Oc2cc(Cl)ccc21`, the growth was -17.8% (active).
For the molecule `COC(=O)C(OC(C)=O)C(OC(C)=O)c1ccc(OC)c(OC)c1` (stereo not given), the growth was 108% (inactive).
Regarding `CC1Cc2ccccc2O1` (stereo not given), the growth was 120% (inactive).
As for `Cc1ccc(-c2cc3nc(C(Cl)Cl)nc(C)n3n2)cc1`, the growth was 110% (inactive).
Regarding `CCCCC(=O)N/N=C/c1cc(I)cc(I)c1O`, the growth is 69% (inactive).
For `CN1CCN(Cc2ccc(NC(=O)c3cncc(C#Cc4cnc5ccc(NC6CCOCC6)nn45)c3)cc2C(F)(F)F)CC1`, the growth was -88.5% (active).
`CCN(CC)CCn1c2ccc(OC)cc2c2sc3cc(OC)ccc3c(=O)c21`: the growth is 14.5% (inactive).
The value for `Cc1cc(NCCN(C(C)C)C(C)C)nc(/N=C(\N)Nc2ccc(Cl)c(C(F)(F)F)c2)n1` was -98.6% (active); that for `CCCc1c(OC(=O)c2ccccc2)nc2[nH]c(=O)sc2c1C` was 84.4% (inactive).
Turning to `Cc1cccc(C[C@H](NC(=O)Nc2ccc(Cl)cc2F)C(=O)N[C@@H]2C(=O)N3C[C@H](O)C[C@H]3C(=O)N3CCCC[C@H]3C(=O)N[C@@H](C)C(=O)N3C[C@H](C)C[C@H]3C(=O)O[C@H]2C)c1`, the growth was -7.94% (active).
The value for `CCNC(=S)N(Cc1ccccc1)Cc1ccccc1` was 95.4% (inactive).
The value for `C/C(=N\O)c1ccc(NC(=O)CSc2nnc(-c3ccccc3)n2-c2ccccc2)cc1` was 75.4% (inactive); that for `Nc1ccccc1NC(=O)c1ccc(NC(=O)C/C=C/c2cccnc2)cn1` was -19.6% (active); that for `CCC[C@H](N[C@@H](C)C(=O)N1[C@H](C(=O)O)C[C@@H]2CCCC[C@@H]21)C(=O)OCC` was 101% (inactive).
As to `CC[C@H](CO)Nc1ccc2ncc(C#Cc3cncc(C(=O)Nc4ccc(CN5CCN(C)CC5)c(C(F)(F)F)c4)c3)n2n1`, the growth was -67.8% (active).
Take `O=C(CCc1nnc2sc(-c3ccc(Cl)cc3Cl)nn12)c1nc2ncccc2[nH]1`: the growth is -66% (active).
Regarding `CCCN1CCN(c2ccc3nc(-c4ccc5nc(-c6ccc(OCC)c(OCC)c6)[nH]c5c4)[nH]c3c2)CC1`, the growth was -77.2% (active).
The value for `Nc1nc(N)c2c(n1)NC(c1cccc(Nc3ccnc4cc(C(F)(F)F)ccc34)c1)CC(c1ccc3c(c1)OCO3)=N2` (stereo not given) was 58% (inactive); that for `CCOC(=O)/C(F)=C/C1CC1C1CCCCC1` (stereo not given) was 96.9% (inactive).

The values are drawn from PubChem BioAssay (NCI).
